Experimental findings from PubChem BioAssay AID434968 (Broad Institute, 2010) are described below.

Molecules are shown by their SMILES. The whole screen tested about 2,100 compounds, of which about 1,800 (86%) were called active. The set was probably picked from earlier hits. A selection follows. Values without a mark were called inactive. How the calls were made is not given here.

One may read the EC50 as the concentration that produces a half-maximal response.

The assay can be described thus: counter-screen GFP chromophore formation inhibition, dose response, counter-screen, biochemical, fluorescence, homogeneous (AID 434968). The conditions noted are these: cell-free GFP chromophore formation. (Counterscreens check selectivity or assay interference.)
For `COC(=O)c1sc(-c2ccc(C(C)(C)C)cc2)cc1NC(=O)/C=C/C(=O)O`, the EC50 was 4.26 µM (active).

Turning to `COc1cccc(/C=N/Nc2cc(C)nc(-c3ccccc3O)n2)c1O`, the EC50 is over 38 µM.

On to `O=C1/C(=C/c2ccc3c(c2)OCO3)CCC/C1=C\c1ccc2c(c1)OCO2`, for which the EC50 was over 38 µM.

On to `O=C(c1ccc(Cl)cc1)n1cnc2ccccc21`, for which the EC50 is 22.1 µM (active).

For the compound `Cc1ccc(CNC(=O)CCN2C(=O)[C@@H]3Cc4ccccc4CN3C2=O)cc1`, the EC50 was over 38 µM.

On to `Cc1oc2c(c1C(=O)N1CCOCC1)C(=O)c1ccccc1C2=O`, for which the EC50 was 3.63 µM (active).

As to `O=C1CC(c2ccccc2)=NN1c1ccc([N+](=O)[O-])cc1`, the EC50 was 15.8 µM (active).

On to `COc1ccc(C2C(C#N)=C(N)Oc3n[nH]c(C)c32)cc1CN1CCN(c2ccc(F)cc2)CC1` (configuration not stated), for which the EC50 is 23 µM (active).

Take `COc1ccc2c(c1)C(=C(C#N)C#N)C(=O)N2CCc1ccccc1`: the EC50 is over 38 µM.

Turning to `NC(=O)CC[C@@H]1NC(=O)[C@H](CO)NC(=O)c2cc([N+](=O)[O-])cc(I)c2NCC[C@@H](C(N)=O)NC1=O`, the EC50 was 22.5 µM (active).

On to `CCN(CC)c1ccc2oc(=O)c(C)nc2c1`, for which the EC50 was 13.6 µM (active).

Turning to `Cc1nn(Cc2ccccc2)c2c1C(c1ccccc1)C(C#N)=C(N)O2` (configuration not stated), the EC50 is 15.2 µM (active).

With `CCCCCCCCCCOC(=O)Cn1c(COc2cccc(OC)c2)[n+](C)c2ccccc21`, the EC50 was 10.4 µM (active).

As for `CCCCCCCCCCOC(=O)Cn1c(COc2ccc(C)cc2)[n+](C)c2ccccc21`, the EC50 is 16.1 µM (active).

For `COc1ccccc1-n1nnnc1S(=O)(=O)Cc1ccc(Cl)cc1`, the EC50 is 27.2 µM (active).

For `Cc1[nH]n(C)c(=O)c1C(=O)c1c(-c2c(Cl)cccc2Cl)noc1C`, the EC50 is 12.1 µM (active).

As for `CCOC(=O)N1CCC(c2cc(=O)n(-c3ccccc3)[nH]2)CC1`, the EC50 is 7.17 µM (active).

Regarding `CC(C)OC(=O)CN1C(=O)C(=O)c2ccccc21`, the EC50 was 22.5 µM (active).

Turning to `CC1=NN(Cc2ccccc2)C(=O)/C1=C/c1ccc(N(C)C)cc1`, the EC50 is 3.59 µM (active).

For the compound `CC1(N2CCOCC2)CC2(O)C(=[N+]1[O-])CCc1nonc12` (configuration not stated), the EC50 was 24.9 µM (active).

With `COc1ccc(-c2csc(Nc3ccc(O)cc3)n2)cc1`, the EC50 is over 38 µM.

In the case of `CCOc1c(Br)cc(/C=C2\C(=O)N(CCC#N)N=C2C)cc1OC`, the EC50 is 3.7 µM (active).

Take `COc1ccc(/C=C2/C(=O)N(c3ccccc3)N=C2C)c(OC)c1`: the EC50 is 21.7 µM (active).

For `O=C(Nc1ccccc1)c1nnsc1S(=O)(=O)c1ccc(Cl)cc1`, the EC50 was 11.7 µM (active).

As for `Cc1ccccc1C(CC(=O)c1cccs1)C(C#N)C#N` (configuration not stated), the EC50 was 2.18 µM (active).

In the case of `COc1ccc(-c2[nH]nc3c2C(c2ccncc2)C(C#N)=C(N)O3)cc1` (configuration not stated), the EC50 is 21.3 µM (active).

Turning to `COc1ccc(C(CCN(Cc2ccc(OC)c(OC)c2)C(=O)CCl)c2ccccc2)cc1` (configuration not stated), the EC50 was 0.326 µM (active).

In the case of `Cc1ccsc1/C=N/NC(=O)Cc1cc(=O)[nH][nH]1`, the EC50 was 6.88 µM (active).

On to `COc1ccc(S(=O)(=O)/N=C2\C=C(NS(=O)(=O)c3ccccc3)C(=O)c3ccccc32)cc1`, for which the EC50 is 3.05 µM (active).

`COc1ccc(-c2nnc(SC(=O)N3c4ccccc4Sc4ccccc43)o2)cc1`: the EC50 was 0.551 µM (active).

On to `Cc1ccc(NC(=O)c2cnc(SCC(=O)NCC3CCCO3)n(C)c2=O)cc1` (configuration not stated), for which the EC50 is over 38 µM.

Consider `Cc1ccc(SCC2=NNC(=O)C2)cc1`, for which the half-maximal effective concentration (EC50) was 6.33 µM (active).

Consider `O=C(Nc1ccccc1Cl)/C(Cl)=C(\Cl)S(=O)c1ccccc1` (configuration not stated), for which the EC50 was 1.31 µM (active).

As for `CCCc1[nH]nc2c1C(c1ccc(OC(=O)c3ccco3)cc1)C(C#N)=C(N)O2` (configuration not stated), the EC50 is 25.1 µM (active).

Turning to `O=C1NC(c2ccc(-c3ccccc3[N+](=O)[O-])o2)C(C(=O)c2ccc(Cl)cc2)C(O)(C(F)(F)F)N1` (configuration not stated), the EC50 is 25.2 µM (active).

For the compound `Cc1cc(C(=O)CCl)c(C)n1CC1COc2ccccc2O1` (configuration not stated), the EC50 was 37.5 µM (active).

Regarding `O=C(CCl)N(Cc1cccc([N+](=O)[O-])c1)c1cccc(Cl)c1`, the EC50 is 3.06 µM (active).

`O=S(=O)(O)Oc1c[nH]c2ccccc12`: the EC50 is 0.78 µM (active).

For `O=C(O)CSc1c2c(nc3cc(C(=O)Nc4cccc(C(F)(F)F)c4)ccc13)CCCC2`, the EC50 is 15.6 µM (active).

For `O=S(=O)(Nc1ccc(O)c2ccccc12)c1ccc(OC(F)(F)F)cc1`, the EC50 was 0.19 µM (active).

As to `CCOc1ccc(C(c2c(C)[nH][nH]c2=O)c2c(C)[nH][nH]c2=O)cc1OCC`, the EC50 is 0.386 µM (active).

Turning to `Cc1cc2[nH]ncc2cc1NC(=S)NC(=O)c1ccccc1`, the EC50 is over 38 µM.

Take `CCOC(=O)C1=C(c2ccc(OC)cc2)C(=O)c2ccccc2C1=O`: the EC50 is 6.35 µM (active).

`CCOC(=O)c1c(C)[nH]c2c1-c1ccccc1C(=O)C2=O`: the EC50 was 2.58 µM (active).

For `CSc1nnc(NC(=O)c2nc(S(=O)(=O)Cc3ccc(C)cc3)ncc2Cl)s1`, the EC50 is 17 µM (active).

Regarding `O=C(Cc1cc(=O)[nH][nH]1)N/N=C/c1ccccc1[N+](=O)[O-]`, the EC50 was 10.3 µM (active).

For `N#Cc1c(N)n(CCOC(=O)c2ccc(Cl)cc2)c2nc3ccccc3nc12`, the EC50 was 2.69 µM (active).

Take `O=C(Oc1ccc(Br)cc1C(=S)N1CCOCC1)c1cccc([N+](=O)[O-])c1`: the EC50 was over 38 µM.

In the case of `COc1ccc(C2NC(=S)NC3=C2CCc2ccccc23)cc1OC` (configuration not stated), the EC50 is 22.7 µM (active).

As for `CC(CCn1cccn1)NC(=O)CCc1nnc(CCc2ccccc2)o1` (configuration not stated), the EC50 was over 38 µM.

Consider `O=[N+]([O-])c1c(NCCO)cc(Sc2nc3ccccc3s2)c2nonc12`, for which the EC50 is 0.766 µM (active).

Turning to `CCc1ccc(C2C(C#N)=C(N)Oc3n[nH]c(CC(=O)OC)c32)cc1` (configuration not stated), the EC50 was 36.3 µM (active).

Consider `Cc1c(-c2nn(C)c(=O)c3ccccc23)oc2ccc(F)cc2c1=O`, for which the EC50 was 6.81 µM (active).

For `COC(=O)CC1=NN(c2nc(C)cc(C)n2)C(=O)C1`, the EC50 is over 38 µM.

As to `CCCc1[nH]nc2c1C(c1ccc(Br)s1)C(C#N)=C(N)O2` (configuration not stated), the EC50 is 17.8 µM (active).

Take `Cc1cc(C)n2nc(CNS(=O)(=O)c3c(F)c(F)c(F)c(F)c3F)nc2n1`: the EC50 is 10 µM (active).

In the case of `CCCCCCCCc1c(O)nc(-n2[nH]c(C)c(CCO)c2=O)[nH]c1=O`, the EC50 was over 38 µM.

Consider `Cc1[nH][nH]c(=O)c1C(c1ccc2c(c1)OCO2)c1c(C)[nH][nH]c1=O`, for which the EC50 was 0.426 µM (active).

`CCCCOC(=O)CNc1nnc(SCC(=O)OCC)[nH]c1=O`: the EC50 was 11.3 µM (active).

Turning to `Cc1nc2ccccc2nc1N/N=C/c1ccc(O)cc1O`, the EC50 is over 38 µM.

Turning to `Cc1cccc(CS(=O)(=O)c2ncc(Cl)c(C(=O)Nc3ccc(F)cc3)n2)c1`, the EC50 is 2.65 µM (active).

As to `Oc1c(Cl)cc(Cl)c(Cl)c1Cc1c(O)c(Cl)cc(Cl)c1Cl`, the EC50 is 7.06 µM (active).

`CC(=O)C12CC(C)=C(C)CC1CC1C3CCC4=CC(=O)CCC4(C)C3CCC12C` (configuration not stated): the EC50 is over 38 µM.

Take `COc1ccc(C(=O)NC(=S)NNC(=O)CCc2ccccc2)cc1`: the EC50 is over 38 µM.

With `NC1=NN(c2cccc(C(=O)O)c2)C(=O)C1`, the EC50 is 31.6 µM (active).

As to `CC1=NNC(=O)C1Cc1c(Cl)cccc1Cl` (configuration not stated), the EC50 was 3.71 µM (active).

With `O=C(CCCN1C(=O)/C(=C/c2ccccc2)SC1=S)Nc1ccc(O)cc1`, the EC50 was over 38 µM.

Turning to `CCOCC(=O)NCc1ccc2c(c1)cc(C)n2C`, the EC50 is over 12 µM.

With `Cc1ccc(N(Cc2cc(=O)[nH]c3ccccc23)C(=O)CCl)cc1`, the EC50 was 0.148 µM (active).

`CN(c1ccccc1)c1ccc([N+](=O)[O-])c2nonc12`: the EC50 is 20.3 µM (active).

As for `Cc1oc2cc([N+](=O)[O-])c(O)c([N+](=O)[O-])c2c1C(=O)c1ccc(Br)cc1`, the EC50 was 19.5 µM (active).

`C=CS(=O)c1sc(Cl)c(N2CCOCC2)c1[N+](=O)[O-]` (configuration not stated): the EC50 was 24.9 µM (active).

Regarding `CN1CCc2nc(SC(C(=O)O)c3ccccc3)c(C#N)c(-c3cccs3)c2C1` (configuration not stated), the EC50 was 31.1 µM (active).

For the compound `Oc1ccc(N=Cc2sc3ccccc3c2Cl)cc1`, the EC50 was over 38 µM.

Turning to `O=c1[nH]c2ccccc2n2c(-c3ccccc3)nnc12`, the EC50 was 26.2 µM (active).

For the compound `CCOC(=O)C(CC)Sc1ncnc2c1nnn2-c1ccc(F)cc1` (configuration not stated), the EC50 is over 38 µM.

Turning to `Cc1ccc(Nc2cc(C)nc3c(C)ccc([N+](=O)[O-])c23)cc1`, the EC50 is 12 µM (active).
